In the supplement of paper PMC10849652:
Targets with a hit are over-represented here; the source holds about 8,800 in all. About 0.5% of all pairs of compound and target were hits.

Legend:
Test in all cases: log2 fold change, soluble protein after heating vs DMSO (PISA); higher = thermal stabilisation; K562 lysate, 10 uM; active = over 0.2 and 3.5 SD of the protein, either way, in both replicates (recomputed)
nilotinib = compound: Cc1cn(-c2cc(NC(=O)c3ccc(C)c(Nc4nccc(-c5cccnc5)n4)c3)cc(C(F)(F)F)c2)cn1 [nilotinib]
In short: (§1)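 Soluble protein was defined as the supernatant remaining after 21,000xg for 90 min, following pooling of heated aliquots and adjustment to 0.5% NP-40 at 4°C. Before that, crude K562 extract at 1 mg/mL protein in PBS pH 7.4 with 1 mM MgCl2 was treated with 10 μM compound for 30 min and heated for 3 min across 48°C-58°C. Quantification used TMTpro 16plex LC-MS/MS with channel sums equalised, and values are log-two fold changes in thermal stability relative to solvent controls from duplicates.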

[1] = compound: Cc1nc(Nc2n[nH]c3c2CN(C(=O)N[C@H](CN(C)C)c2ccccc2)C3(C)C)c2sccc2n1
In short: as §1

dasatinib = compound: Cc1nc(Nc2ncc(C(=O)Nc3c(C)cccc3Cl)s2)cc(N2CCN(CCO)CC2)n1 [dasatinib]
In short: as §1

[2] = compound: Cc1ncc(-c2ccnc(Nc3ccc(S(C)(=O)=O)cc3)n2)n1C(C)C
In short: as §1

[3] = compound: Cn1cc(-c2ccc3c(c2)CCN3C(=O)Cc2cccc(C(F)(F)F)c2)c2c(N)ncnc21
In short: as §1

quisinostat = compound: Cn1cc(CNCC2CCN(c3ncc(C(=O)NO)cn3)CC2)c2ccccc21 [quisinostat]
In short: as §1

tipifarnib = compound: Cn1cncc1[C@@](N)(c1ccc(Cl)cc1)c1ccc2c(c1)c(-c1cccc(Cl)c1)cc(=O)n2C [tipifarnib]
In short: as §1

[4] = compound: NC(=O)Nc1cc(-c2cccc(F)c2)sc1C(=O)N[C@H]1CCCNC1
In short: as §1

[5] = compound: NC(=O)c1cnc(N[C@@H]2CCCC[C@@H]2N)nc1Nc1cccc(-n2nccn2)c1
In short: as §1

[6] = compound: NC1(c2ccc(-c3nc4ccn5c(=O)[nH]nc5c4cc3-c3ccccc3)cc2)CCC1
In short: as §1

[7] = compound: NCC(=O)Nc1ccc(-n2nc(C(F)(F)F)cc2-c2ccc3c(ccc4ccccc43)c2)cc1
In short: as §1

vorinostat = compound: O=C(CCCCCCC(=O)Nc1ccccc1)NO [vorinostat]
In short: as §1

silmitasertib = compound: O=C(O)c1ccc2c(c1)nc(Nc1cccc(Cl)c1)c1ccncc12 [silmitasertib]
In short: as §1

[8] = compound: O=C1NC(=O)C(c2cnc3ccccn23)=C1c1cn2c3c(cc(F)cc13)CN(C(=O)N1CCCCC1)CC2
In short: as §1

entospletinib = compound: c1cn2cc(-c3ccc4cn[nH]c4c3)nc(Nc3ccc(N4CCOCC4)cc3)c2n1 [entospletinib]
In short: as §1

Measured: log2 fold change

TCF12 isoform 3 (UniProt Q99081)
Sequence of UniProt Q99081 (Q99081 whole entry, looked up): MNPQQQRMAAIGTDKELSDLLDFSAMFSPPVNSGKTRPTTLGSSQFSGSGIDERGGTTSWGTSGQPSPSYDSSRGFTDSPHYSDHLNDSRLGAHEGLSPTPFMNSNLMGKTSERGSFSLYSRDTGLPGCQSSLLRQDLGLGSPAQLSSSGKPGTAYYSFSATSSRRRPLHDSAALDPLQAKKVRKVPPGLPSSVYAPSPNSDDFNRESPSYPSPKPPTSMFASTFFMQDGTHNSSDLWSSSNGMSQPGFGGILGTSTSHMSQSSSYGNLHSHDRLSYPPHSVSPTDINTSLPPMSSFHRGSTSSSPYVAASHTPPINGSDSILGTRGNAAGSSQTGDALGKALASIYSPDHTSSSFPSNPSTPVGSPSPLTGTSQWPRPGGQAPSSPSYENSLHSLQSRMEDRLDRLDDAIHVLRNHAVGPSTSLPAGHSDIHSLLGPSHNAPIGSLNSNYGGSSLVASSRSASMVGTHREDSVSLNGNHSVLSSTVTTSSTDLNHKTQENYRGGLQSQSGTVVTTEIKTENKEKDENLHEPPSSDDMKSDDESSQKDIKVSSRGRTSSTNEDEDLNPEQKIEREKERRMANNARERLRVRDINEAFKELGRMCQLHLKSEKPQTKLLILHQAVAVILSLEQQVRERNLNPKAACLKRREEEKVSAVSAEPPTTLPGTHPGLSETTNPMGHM
active: vorinostat -0.263
inactive: nilotinib -0.031 | [1] 0.016 | dasatinib 0 | [2] 0.052 | [3] -0.022 | quisinostat 0.02 | tipifarnib -0.022 | [4] -0.011 | [5] -0.032 | [6] -0.043 | [7] -0.016 | silmitasertib -0.024 | [8] -0.004 | entospletinib 0.006

TOE1 (UniProt Q96GM8)
inactive: nilotinib -0.039 | [1] -0.012 | dasatinib 0.016 | [2] 0.04 | [3] 0.015 | quisinostat -0.036 | tipifarnib 0.006 | [4] 0.023 | [5] -0.013 | [6] -0.01 | [7] -0.003 | silmitasertib 0.041 | [8] 0.002 | entospletinib 0.043
active: vorinostat -0.359

UBR3 isoform 4 (UniProt Q6ZT12)
inactive: nilotinib 0.003 | [1] -0.033 | dasatinib -0.026 | [2] -0.005 | [3] 0.014 | quisinostat -0.069 | tipifarnib -0.009 | [4] 0.036 | [5] -0.032 | [6] -0.039 | [7] -0.011 | silmitasertib 0.023 | [8] -0.005 | entospletinib -0.003
active: vorinostat -0.43

TUBB3 (UniProt Q13509)
inactive: nilotinib 0.029 | [1] -0.028 | dasatinib -0.027 | [2] -0.003 | [3] 0.024 | quisinostat -0.004 | tipifarnib -0.013 | [4] 0.039 | [5] 0.006 | [6] 0.006 | [7] -0.012 | silmitasertib 0.04 | [8] 0.006 | entospletinib -0.002
active: vorinostat -0.688

UBAP2 (UniProt Q5T6F2)
inactive: nilotinib -0.093 | [1] 0.008 | dasatinib -0.042 | [2] 0.021 | [3] -0.023 | quisinostat -0.008 | tipifarnib -0.073 | [4] 0.019 | [5] 0.016 | [6] 0.029 | [7] 0.031 | vorinostat 0.03 | silmitasertib -0.007 | [8] 0 | entospletinib -0.013

TUBGCP4 (UniProt Q9UGJ1)
Sequence of UniProt Q9UGJ1 (Q9UGJ1 whole entry, looked up): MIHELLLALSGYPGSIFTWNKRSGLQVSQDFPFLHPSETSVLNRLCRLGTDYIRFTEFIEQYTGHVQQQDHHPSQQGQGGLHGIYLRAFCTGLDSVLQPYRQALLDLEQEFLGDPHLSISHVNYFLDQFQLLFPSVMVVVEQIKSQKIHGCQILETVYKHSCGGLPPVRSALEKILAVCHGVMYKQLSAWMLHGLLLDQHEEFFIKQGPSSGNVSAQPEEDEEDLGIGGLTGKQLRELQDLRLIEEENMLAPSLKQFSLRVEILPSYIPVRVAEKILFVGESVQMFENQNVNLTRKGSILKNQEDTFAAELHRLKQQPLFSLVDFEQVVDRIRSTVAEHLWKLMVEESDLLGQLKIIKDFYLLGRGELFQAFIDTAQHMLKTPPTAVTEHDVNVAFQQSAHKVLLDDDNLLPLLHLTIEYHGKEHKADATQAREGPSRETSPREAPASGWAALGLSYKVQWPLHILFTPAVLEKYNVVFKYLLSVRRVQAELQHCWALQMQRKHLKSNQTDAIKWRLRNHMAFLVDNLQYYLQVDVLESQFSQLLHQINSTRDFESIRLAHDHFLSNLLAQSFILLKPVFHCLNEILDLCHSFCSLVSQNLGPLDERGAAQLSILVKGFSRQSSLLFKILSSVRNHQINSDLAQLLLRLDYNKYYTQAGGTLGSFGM
active: vorinostat -0.219
inactive: nilotinib -0.028 | [1] 0.008 | dasatinib -0.046 | [2] 0.001 | [3] 0.018 | quisinostat -0.027 | tipifarnib 0.008 | [4] 0.069 | [5] 0.034 | [6] 0.01 | [7] -0.11 | silmitasertib 0.003 | [8] 0.02 | entospletinib 0.038

TUBA3C (UniProt P0DPH7)
active: vorinostat -0.913
inactive: nilotinib -0.009 | [1] -0.029 | dasatinib -0.018 | [2] -0.001 | [3] -0.05 | quisinostat -0.098 | tipifarnib -0.025 | [4] 0.05 | [5] 0.022 | [6] 0.005 | [7] 0 | silmitasertib 0.017 | [8] -0.008 | entospletinib -0.007

TBK1 (UniProt Q9UHD2)
inactive: nilotinib -0.003 | dasatinib 0.029 | [2] 0.125 | [3] 0.251 | quisinostat -0.097 | tipifarnib -0.026 | [4] 0.209 | [5] 0.032 | [6] -0.074 | [7] -0.04 | vorinostat -0.361 | silmitasertib 0.189 | [8] 0.125 | entospletinib 0.204
active: [1] 0.618

TSFM (UniProt P43897)
active: vorinostat -0.261
inactive: nilotinib -0.013 | [1] 0.021 | dasatinib -0.034 | [2] -0.028 | [3] 0.017 | quisinostat -0.016 | tipifarnib 0.002 | [4] 0.002 | [5] 0.037 | [6] -0.026 | [7] 0.002 | silmitasertib 0.043 | [8] 0.035 | entospletinib -0.014

TUBA1C (UniProt Q9BQE3)
active: vorinostat -0.256
inactive: nilotinib -0.001 | [1] 0.021 | dasatinib -0.017 | [2] 0.006 | [3] 0.018 | quisinostat -0.038 | tipifarnib -0.007 | [4] 0.014 | [5] -0.006 | [6] -0.052 | [7] 0.019 | silmitasertib 0.013 | [8] 0.006 | entospletinib -0.014

TJP1 isoform 2 (UniProt Q07157)
Sequence of UniProt Q07157 (Q07157 whole entry, looked up): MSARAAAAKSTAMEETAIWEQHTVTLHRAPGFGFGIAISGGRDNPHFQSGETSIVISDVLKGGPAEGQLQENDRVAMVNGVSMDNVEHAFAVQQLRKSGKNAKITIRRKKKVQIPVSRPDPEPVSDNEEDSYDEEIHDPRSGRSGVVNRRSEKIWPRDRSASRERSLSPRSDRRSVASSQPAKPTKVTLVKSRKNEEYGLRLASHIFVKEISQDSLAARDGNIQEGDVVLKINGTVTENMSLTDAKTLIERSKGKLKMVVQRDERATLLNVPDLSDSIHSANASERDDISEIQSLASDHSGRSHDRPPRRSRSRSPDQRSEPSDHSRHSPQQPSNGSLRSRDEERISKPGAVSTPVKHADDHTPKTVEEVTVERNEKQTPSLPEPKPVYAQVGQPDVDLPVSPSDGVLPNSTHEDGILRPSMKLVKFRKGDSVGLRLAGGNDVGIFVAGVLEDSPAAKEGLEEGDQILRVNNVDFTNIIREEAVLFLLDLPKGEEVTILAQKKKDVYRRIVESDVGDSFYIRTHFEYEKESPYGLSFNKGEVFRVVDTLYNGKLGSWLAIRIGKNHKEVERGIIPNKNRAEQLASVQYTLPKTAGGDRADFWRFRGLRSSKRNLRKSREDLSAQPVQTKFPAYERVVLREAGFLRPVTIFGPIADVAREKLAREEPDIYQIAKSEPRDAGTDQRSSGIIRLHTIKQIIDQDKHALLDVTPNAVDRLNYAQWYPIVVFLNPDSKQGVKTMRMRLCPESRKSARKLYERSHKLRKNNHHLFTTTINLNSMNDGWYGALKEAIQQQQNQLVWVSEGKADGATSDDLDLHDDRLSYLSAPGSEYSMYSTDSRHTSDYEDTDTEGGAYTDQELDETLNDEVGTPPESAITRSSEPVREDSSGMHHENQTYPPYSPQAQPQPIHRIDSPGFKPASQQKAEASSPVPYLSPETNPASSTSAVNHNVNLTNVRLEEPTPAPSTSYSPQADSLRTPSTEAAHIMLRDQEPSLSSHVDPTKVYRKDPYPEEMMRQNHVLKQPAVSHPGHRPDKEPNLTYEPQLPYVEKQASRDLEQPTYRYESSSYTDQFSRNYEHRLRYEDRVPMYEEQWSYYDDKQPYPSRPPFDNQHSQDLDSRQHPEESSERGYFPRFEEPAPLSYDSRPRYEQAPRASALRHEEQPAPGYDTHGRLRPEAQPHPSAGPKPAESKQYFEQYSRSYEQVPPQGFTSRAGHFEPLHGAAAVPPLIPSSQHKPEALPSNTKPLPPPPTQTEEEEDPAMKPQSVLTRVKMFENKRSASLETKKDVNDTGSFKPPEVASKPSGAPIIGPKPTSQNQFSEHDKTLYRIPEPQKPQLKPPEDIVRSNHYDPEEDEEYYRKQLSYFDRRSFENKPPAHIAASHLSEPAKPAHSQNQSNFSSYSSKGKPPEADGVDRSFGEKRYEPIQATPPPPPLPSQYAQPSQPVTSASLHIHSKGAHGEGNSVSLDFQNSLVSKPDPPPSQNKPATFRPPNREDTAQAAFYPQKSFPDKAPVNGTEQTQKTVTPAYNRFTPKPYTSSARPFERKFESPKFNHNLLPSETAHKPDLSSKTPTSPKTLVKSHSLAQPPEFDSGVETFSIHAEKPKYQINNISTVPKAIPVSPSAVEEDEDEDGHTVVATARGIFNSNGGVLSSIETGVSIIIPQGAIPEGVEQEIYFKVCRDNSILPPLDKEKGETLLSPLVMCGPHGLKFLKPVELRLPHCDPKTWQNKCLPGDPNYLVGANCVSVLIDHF
inactive: nilotinib -0.003 | [1] 0.004 | dasatinib 0.036 | [2] 0.006 | [3] -0.013 | quisinostat -0.011 | tipifarnib -0.005 | [4] -0.019 | [5] 0.022 | [6] -0.041 | [7] 0.029 | vorinostat 0.041 | silmitasertib -0.035 | [8] -0.023 | entospletinib -0.043

TMEM87A (UniProt Q8NBN3)
Sequence of UniProt Q8NBN3 (Q8NBN3 whole entry, looked up): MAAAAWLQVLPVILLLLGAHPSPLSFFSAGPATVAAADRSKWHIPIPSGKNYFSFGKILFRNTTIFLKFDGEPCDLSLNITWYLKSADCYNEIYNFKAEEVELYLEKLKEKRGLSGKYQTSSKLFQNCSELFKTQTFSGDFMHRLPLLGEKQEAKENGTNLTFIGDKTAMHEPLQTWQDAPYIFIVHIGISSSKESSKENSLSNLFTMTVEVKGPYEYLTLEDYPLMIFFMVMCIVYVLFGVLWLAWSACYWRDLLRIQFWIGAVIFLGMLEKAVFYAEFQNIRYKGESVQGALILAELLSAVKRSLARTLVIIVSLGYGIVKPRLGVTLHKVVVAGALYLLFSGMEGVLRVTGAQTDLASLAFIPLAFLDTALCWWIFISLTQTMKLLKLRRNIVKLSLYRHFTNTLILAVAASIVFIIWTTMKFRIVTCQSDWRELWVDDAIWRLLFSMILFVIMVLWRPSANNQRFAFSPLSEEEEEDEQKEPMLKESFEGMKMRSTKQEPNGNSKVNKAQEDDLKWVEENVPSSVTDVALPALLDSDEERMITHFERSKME
inactive: nilotinib -0.009 | [1] 0.055 | dasatinib -0.007 | [2] 0.027 | [3] 0.03 | quisinostat -0.021 | tipifarnib 0.024 | [4] 0.003 | [5] 0.03 | [6] 0.017 | [7] 0.001 | vorinostat 0.074 | silmitasertib 0.007 | [8] -0.013 | entospletinib 0.029

UCHL5 isoform 3 (UniProt Q9Y5K5)
Sequence of UniProt Q9Y5K5 (Q9Y5K5 whole entry, looked up): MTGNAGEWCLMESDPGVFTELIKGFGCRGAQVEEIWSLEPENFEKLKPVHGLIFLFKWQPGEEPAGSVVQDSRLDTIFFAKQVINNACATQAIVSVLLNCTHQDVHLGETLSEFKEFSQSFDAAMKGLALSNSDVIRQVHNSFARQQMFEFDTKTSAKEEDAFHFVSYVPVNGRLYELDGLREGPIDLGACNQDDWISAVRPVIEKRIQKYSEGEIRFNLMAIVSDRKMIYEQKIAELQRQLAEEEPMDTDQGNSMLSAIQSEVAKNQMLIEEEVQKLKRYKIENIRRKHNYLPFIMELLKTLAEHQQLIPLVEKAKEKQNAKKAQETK
inactive: nilotinib 0.016 | [1] -0.008 | dasatinib 0.01 | [2] 0.001 | [3] 0.006 | quisinostat -0.01 | tipifarnib -0.005 | [4] 0.013 | [5] -0.031 | [6] 0.003 | [7] 0.004 | vorinostat -0.081 | silmitasertib 0 | [8] -0.009 | entospletinib -0.003

TERF2IP (UniProt Q9NYB0)
inactive: nilotinib 0.012 | [1] 0.013 | dasatinib 0.018 | [2] 0.009 | [3] 0.005 | quisinostat 0.024 | tipifarnib -0.012 | [4] 0.011 | [5] -0.017 | [6] -0.003 | [7] 0.038 | vorinostat 0.072 | silmitasertib 0.008 | [8] 0.011 | entospletinib 0.011

UBE3B (UniProt Q7Z3V4)
active: vorinostat -0.838
inactive: nilotinib 0.041 | [1] -0.006 | dasatinib 0.055 | [2] -0.011 | [3] 0.053 | quisinostat -0.077 | tipifarnib -0.102 | [4] 0.041 | [5] 0.14 | [6] -0.026 | [7] 0.117 | silmitasertib 0.061 | [8] 0.007 | entospletinib 0.115

TGFBRAP1 (UniProt Q8WUH2)
active: vorinostat -0.433
inactive: nilotinib 0.005 | [1] -0.043 | dasatinib -0.048 | [2] -0.015 | [3] 0.06 | quisinostat -0.076 | tipifarnib 0.004 | [4] 0.029 | [5] 0.009 | [6] 0.04 | [7] -0.039 | silmitasertib 0.051 | [8] -0.018 | entospletinib 0.024

TRA2A (UniProt Q13595)
active: vorinostat 0.568
inactive: nilotinib 0.098 | [1] -0.041 | dasatinib -0.08 | [2] -0.124 | [3] 0.077 | quisinostat -0.213 | tipifarnib -0.114 | [4] -0.206 | [5] 0 | [6] -0.062 | [7] 0.009 | silmitasertib -0.151 | [8] 0.005 | entospletinib -0.102

TBC1D2B (UniProt Q9UPU7)
Sequence of UniProt Q9UPU7 (Q9UPU7 whole entry, looked up): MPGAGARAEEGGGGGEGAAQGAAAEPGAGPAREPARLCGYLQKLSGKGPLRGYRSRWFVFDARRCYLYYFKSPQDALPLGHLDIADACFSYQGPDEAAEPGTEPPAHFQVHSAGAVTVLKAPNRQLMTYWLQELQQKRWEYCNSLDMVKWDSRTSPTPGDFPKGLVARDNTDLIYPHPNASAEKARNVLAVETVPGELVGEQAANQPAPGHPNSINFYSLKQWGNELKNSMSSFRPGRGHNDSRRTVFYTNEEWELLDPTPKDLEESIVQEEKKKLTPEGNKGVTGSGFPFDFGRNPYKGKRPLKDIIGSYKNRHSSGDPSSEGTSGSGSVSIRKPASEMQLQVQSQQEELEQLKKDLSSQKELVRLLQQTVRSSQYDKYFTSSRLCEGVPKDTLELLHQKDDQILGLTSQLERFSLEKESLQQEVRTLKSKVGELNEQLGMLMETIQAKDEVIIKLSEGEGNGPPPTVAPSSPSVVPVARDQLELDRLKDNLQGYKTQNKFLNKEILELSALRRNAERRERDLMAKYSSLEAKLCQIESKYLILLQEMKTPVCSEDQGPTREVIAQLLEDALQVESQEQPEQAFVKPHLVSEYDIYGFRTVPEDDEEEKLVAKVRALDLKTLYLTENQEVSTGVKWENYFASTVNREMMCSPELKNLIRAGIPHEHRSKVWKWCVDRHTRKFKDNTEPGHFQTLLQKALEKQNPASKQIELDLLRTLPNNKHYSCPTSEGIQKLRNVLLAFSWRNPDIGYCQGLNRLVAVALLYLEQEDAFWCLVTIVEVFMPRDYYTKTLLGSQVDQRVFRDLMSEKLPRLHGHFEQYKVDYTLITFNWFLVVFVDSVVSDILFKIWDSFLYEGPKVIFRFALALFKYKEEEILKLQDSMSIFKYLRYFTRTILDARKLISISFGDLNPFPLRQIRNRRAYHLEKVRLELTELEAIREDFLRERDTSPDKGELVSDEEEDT
active: vorinostat -0.249
inactive: nilotinib -0.019 | [1] 0.038 | dasatinib -0.008 | [2] -0.07 | [3] 0.055 | quisinostat 0.007 | tipifarnib -0.087 | [4] 0.007 | [5] -0.021 | [6] 0.006 | [7] -0.007 | silmitasertib 0.049 | [8] -0.047 | entospletinib -0.061
